Source: PubChem BioAssay
Sampled rows, rich in hits. Any-hit rate of the full collection: about 12%.
HP1b binding inh = inhibitors of HP1-beta chromodomain binding to methylated histone tails; P83916; AlphaScreen HP1-beta / biotin-H3K9me3 peptide binding; Potency, µM (titrated, usually from 114 µM), for inactives: top-dose activity change, negative = inhibition, hits mostly inhibitors; 390,000 compounds, 0.56% hits; AID 540317; also: nearly all actives have a fitted effect of over 70% in size
Target sequence (P83916 whole entry, looked up): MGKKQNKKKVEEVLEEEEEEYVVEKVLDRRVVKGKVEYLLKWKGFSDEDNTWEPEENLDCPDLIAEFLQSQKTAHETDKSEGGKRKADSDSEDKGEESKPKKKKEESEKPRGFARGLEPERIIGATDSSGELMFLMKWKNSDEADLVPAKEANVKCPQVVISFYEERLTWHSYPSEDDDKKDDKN
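HP1-beta protein (50 nM final) preincubated 30 min at room temperature with biotinylated H3(1-18)K9me3 peptide (50 nM) in PBS pH 7.4, 0.01% Tween-20, then compound added for 30 min. AlphaScreen streptavidin donor/nickel chelate acceptor beads (10 ug/mL final), 30 min dark, luminescence read.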
JMJD2A Tudor inh = JMJD2A Tudor domain (human) inhibition; AlphaScreen JMJD2A-Tudor / H3K4me3 peptide binding; 390,000 compounds, 4.4% hits; AID 504339; Potency, µM (series often up to 114 µM), for inactives: at the highest dose activity change, negative = inhibition, usual class: inhibitors; also: % is scaled to controls: 0 for no effect and ±100 for the full control effect; nearly all actives have a fitted effect of over 50% in size
G9a inh = blocks human histone lysine methyltransferase G9a. Q96KQ7. G9a H3K9 monomethylation, AlphaScreen, 2 h. Potency, µM (doses to about 102 µM), for the others: at the highest dose activity, negative = inhibition, usual class: inhibitors. 350,000 compounds, 8.8% hits. AID 504332; also: % is scaled to controls: 0 for no effect and ±100 for the full control effect; nearly all actives have a fitted effect of over 75% in size
Target sequence (Q96KQ7 913-1193 limits assumed): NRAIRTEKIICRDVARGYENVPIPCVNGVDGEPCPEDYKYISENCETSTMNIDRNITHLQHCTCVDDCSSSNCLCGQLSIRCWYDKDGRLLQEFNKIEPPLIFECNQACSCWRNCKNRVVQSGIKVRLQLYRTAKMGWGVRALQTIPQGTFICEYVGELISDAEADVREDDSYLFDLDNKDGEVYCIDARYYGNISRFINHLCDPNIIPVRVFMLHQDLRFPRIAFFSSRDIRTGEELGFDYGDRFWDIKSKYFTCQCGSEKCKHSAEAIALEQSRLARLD
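Enzyme 20 nM + cpd, 15 min RT; add b-H3K9 pep 500 nM / SAM 20 uM; 2 h RT; anti-H3K9me1 Ab 0.5 ug/mL + SA donor / anti-rabbit acceptor beads 20 ug/mL each, 10 min; AlphaScreen read.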
BAZ2B inh = inhibitors of human BAZ2B bromodomain; Q9UIF8; AlphaScreen BAZ2B-H3K14Ac peptide displacement; Potency, µM (highest dose often 114 µM), for the others: at the highest dose activity change, negative = inhibition, actives largely listed as inhibitors; 360,000 compounds, 4.4% hits; AID 504333; also: % is scaled to controls: 0 for no effect and ±100 for the full control effect; nearly all actives have a fitted effect of over 60% in size
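Inhibition is scored as reduced AlphaScreen emission. The BAZ2B/b-H3(5-23)K14Ac complex (50 nM each) in PBS pH 7.4, 0.01% Tween-20 meets compound (up to 110 uM) for 30 min at RT before bead addition.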
Sfp inh = inhibitors of Bacillus subtilis Sfp phosphopantetheinyl transferase | Biochemical Sfp PPTase activity, qHTS | Potency, µM, without a hit: largest response in the series, negative = inhibition, most hits filed as inhibitors | 310,000 compounds, 3.5% hits;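 also: the enzyme is Sfp with the accession as filed and its product quenches rhodamine fluorescence; 0% = enzyme reaction without inhibitor and -100% = no enzyme wells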
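Fluorescence-quenching assay with 15 nM Sfp, 5 uM rhodamine-CoA and 12.5 uM BHQ-2-labelled ybbR peptide in pH 7.6 Hepes/MgCl2 buffer. Enzyme was pre-incubated with compound for 15 min at room temperature. Rate was taken from the 30-min fluorescence change (525/598 nm).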
Starred values were filed as active, the others as inactive; ? = inconclusive; · = no result given; ! = repeats disagree; [ ] = dose if it differs, or a comment. Calls follow the shape of the dose curve; as a rule, active = well fitted curve in the direction sought with a large enough effect; inconclusive = small, poorly fitted or top-dose-only effect, or another doubt; inactive = no such curve, though single readings can be large; an effect the other way counts as inactive or inconclusive. Potency is read from the fitted curve at half-maximal effect.

SMILES	HP1b binding inh	JMJD2A Tudor inh	G9a inh	BAZ2B inh	Sfp inh
O=C1/C(=C/c2cccs2)SC(=S)N1NS(=O)(=O)c1ccccc1	20%	?	?	?	-7%
Nc1ccccc1SCC(=O)Nc1ccc2c(c1)OCO2	19%	-16%	67%	9%	-5%
CSc1ccccc1NC(=O)C1=CC(c2ccc(C)cc2)=NS(=O)(=O)N1C	16%	-35%	79µM*	?	18%
COc1cc(C(=O)OCC(=O)c2cc(C)n(C)c2C)cc(OC)c1OC	?	32µM*	5%[59 µM]	0%	-19%
Cc1c(CCO)c(=O)n(-c2ccccc2)n1S(=O)(=O)c1ccc(Cl)cc1	22%	?	25µM*	?	-7%
O=C(NNc1ccccn1)C(c1ccccc1)c1ccccc1	9%	-14%	2%	-23%	8%
O=C(O)c1ccc(-n2cccc2/C=C2/NC(=O)N(c3ccccc3)C2=O)cc1	16µM*	25µM*	8.9µM*	13µM*	-20%
Cc1ccc(C(=O)N/N=C\c2ccc[nH]2)cc1[N+](=O)[O-]	24%	-9%	4%[12.7 µM]	11%[57.1 µM]	-9%
COc1cc(C(=S)N2CCCC2)ccc1O	-26%	-1%	14µM*	-6%	?
CCC(=O)n1nc(-c2cccnc2)nc1NCc1cccs1	12%	-10%	?	4%	12%
COc1ccc(C2Nc3cccc4cccc(c34)N2)cc1Br	?	40µM*	35µM*	45µM*	-16%
CCOC(=O)c1ncn2c1C(=O)OC2(C)C	8%	18µM*	?	?	?
CCOc1ccc(NC(=O)c2cc(C)nc3c2c(C)nn3-c2ccc(C)cc2)cc1	78%	-7%	1%[59 µM]	57%[57.1 µM]	·
Cc1nc(SCC(=O)NC2CCS(=O)(=O)C2)c2c3c(sc2n1)CCC3 (centres undefined)	-17%	-12%	·	·	·
Clc1ccc(-c2noc(CN3CCCC3)n2)cc1	-15%	-16%[11.4 µM]	-34%[59 µM]	-2%	5%
O=C(CSc1oc(-c2ccc(F)cc2)nc1S(=O)(=O)c1ccc(F)cc1)NCC1CCCO1 (centres undefined)	8%	-17%	?	8%	1%
O=C(O)Cc1sc(NC2CCCCC2)nc1-c1ccc(Cl)cc1	-1%	-26%	40µM*	?	-14%
Oc1ccc(N=C/C=C/c2ccc(Br)cc2)cc1-c1nc2ccccc2s1	·	·	?	?	-15%
COc1cccc(C(=O)C(=O)c2cccc(OC)c2OC)c1OC	8%[57 µM]	-19%	·	·	·
COc1cc2[nH]c(=S)nc(NCc3ccccn3)c2cc1OC	21%	-23%	50µM*	6%	-17%
COc1ccc(C(=O)NC(=S)Nc2cccnc2)cc1Cl	6%	?	50µM*	-3%	2%
COC(=O)c1c(-c2cccc(C)c2)csc1N	?	?	?	?	-28%
CCOc1ccc(/C=N/n2cnnc2)cc1	6%	-14%	-31%[12.7 µM]	5%	16%
Cc1ccc(CNC(=O)C2CC(=O)N(C3CCCCCC3)C2)cc1 (centres undefined)	25%	-18%	-5%[59 µM]	-12%	-1%
Cc1cc(NC(=O)Cn2c(=O)n(Cc3ccccc3)c(=O)c3ccccc32)no1	14%	-23%	8%[2.33 µM]	5%	25µM*
SMILES	HP1b binding inh	JMJD2A Tudor inh	G9a inh	BAZ2B inh	Sfp inh
COc1ccc(NC2CCCN(C(=O)c3ccc(CSC)o3)C2)cc1OC (centres undefined)	18%	-21%	-2%[59 µM]	-36%	1%
CC(=O)C1=C(C)Nc2ncnn2C1c1ccccc1 (centres undefined)	39%	-2%	56%	6%	7%
CCc1ccc(S(=O)(=O)c2c(C(=O)c3ccc(C)c(C)c3)cnc3ccccc23)cc1	13%	-20%	?	-25%	·
Cc1ccccc1OCCCCCn1ccnc1	-1%	?	-17%	-31%	13%
COc1cc(/C=C2\SC(=O)NC2=O)ccc1Oc1ccc([N+](=O)[O-])cc1[N+](=O)[O-]	?	35µM*	10µM*	45µM*	56µM*
C=CCOC(=O)C1=C(C)NC(SCC(=O)Nc2ccc(C)c(Cl)c2)=C(C#N)C1c1ccco1 (centres undefined)	33%	-18%	-14%	8%	35µM*
Cc1ccc(CSCC(=O)N2CCN(c3ccccc3F)CC2)cc1	85%	9%	6%[59 µM]	8%	·
CN(C)S(=O)(=O)c1cccc(NC(=S)NCc2ccco2)c1	18%	-34%	45µM*	·	?
Cc1ccc(OCC(=O)Nc2nnc(S(=O)(=O)N3CCC(C)CC3)s2)cc1	14%[57 µM]	?	50µM*	?	12%
CCOc1ccccc1NC(=O)CSc1nc2ccccc2c(=O)n1CC1CCCO1 (centres undefined)	-1%	-8%[57.1 µM]	4.5µM*	1%	?
O=C1COc2cc(S(=O)(=O)NCc3ccco3)c(Cl)cc2N1	24%[57 µM]	-21%	?	50µM*	·
CCc1cccc(NC(=S)N(CCOC)C(C)c2ccco2)c1 (centres undefined)	57%	-6%	12%[12.7 µM]	-2%	56µM*
Cc1ccc(S(=O)(=O)N2CCN(Cc3ccccc3C(F)(F)F)CC2)cc1	?	?	32µM*	56µM*	?
CC(C)(C)NCC(O)COc1ccccc1C1CCCC1 (centres undefined)	13%	-17%	-21%[59 µM]	6%	·
CC(C)NC(=O)/C(C#N)=C/c1ccc(N(C)C)o1	10%	-11%	50µM*	-24%	-15%
COc1ccc(N(CC(=O)Nc2ccc(F)c(F)c2)S(=O)(=O)c2c(C)n[nH]c2C)cc1	31%	-13%	3%	-9%	19%
NC(=O)c1sc2nc(-c3ccccc3)c3c(c2c1N)CCCC3	67%	-5%	?	?	40µM*
COC(=O)[C@H](C)NC(=O)/C=C/c1ccc(OC)cc1	36%	-6%	71µM*	1%	?
Cc1ccc(-c2ccc(/C=C3/NC(=O)NC3=O)o2)cc1[N+](=O)[O-]	15%	-32%	?	-30%	?
O=[N+]([O-])c1ccc2c(c1)nc1n2CCN(C2CCCCC2)C1	16%	-24%	4%[12.7 µM]	-12%	0%
O=c1cc(-c2ccccc2)n(S(=O)(=O)c2ccc3ccccc3c2)o1	-19%	45µM*	·	·	·
Cc1cccc(C)c1N(CC(O)Cn1c2ccccc2c2ccccc21)S(C)(=O)=O (centres undefined)	12%	-15%	9%[2.33 µM]	-28%	9%
FC(F)(F)c1cc(N2CCOCC2)nc(-c2ccccc2)n1	?	?	52%[59 µM]	8%	22%
COc1ccc(C2C(C#N)=C(N)N3C(=C2C#N)Sc2ccccc23)cc1 (centres undefined)	·	·	6.3µM*	0%	-2%
Nc1nc(=S)c2[nH]cnc2[nH]1	5%	5.6µM*	2.2µM*	-36%	-92%
